Source: PubChem BioAssay AID720550 (National Center for Advancing Translational Sciences (NCATS), 2013)
Inconclusive results are not listed. Calls of active or inactive are those of the source. Calls come from the whole dose curve; as a rule, active = well fitted curve in the direction sought with a large enough effect; inconclusive = small, poorly fitted or top-dose-only effect, or another doubt; inactive = no such curve, though single readings can be large or run the other way.

Assay: qHTS for Inhibitors of Bloom's syndrome helicase (BLM): Thiazole Orange DNA Binding Counterscreen for SAR.
Settings: fluorescence; Potency: Thiazole orange DNA displacement; series mostly up to 57.1 µM; activity change, negative = displacement: at the top concentration
From the text: Human RecQ DNA helicases participate in maintenance of genome stability and DNA repair. While other types of helicases have been explored as targets for drug development, members of the RecQ family have remained less well characterized. Mutations of the Bloom helicase gene have been associated with the rare human genetic disease called Bloom syndrome. […] Moreover, identified inhibitors can be used in cells and animal models to examine the consequences of inhibition on the survival of cancer cells where it has been shown that BLM plays an important role.
A fluorescence-based, biochemical assay in 1536 well format was developed to evaluate inhibition of BLM DNA unwinding activity. This assay was used to screen the MLPCN library. The resulting compounds were subjected to orthogonal and secondary biochemical assays to triage the initial hits, to classify compounds based on mode of action and to derive structure activity relationships (SARs) of candidate effectors. The Thiazole Orange (ThO) DNA binding (TO-binding) is used to eliminate inhibitors that operate via nonspecific DNA binding. This displacement assay is miniaturized for a 1536-well format and utilizes a ThO dye bound to unlabeled DNA. Inactivation or no significant activity is the desired outcome for this assay.
NIH Chemical Genomics Center [NCGC]
NIH Molecular Libraries Probe Centers Network [MLPCN]
Assay Submitter (PI): Opher Gileadi, Structural Genomics Consortium, University of Oxford, UK
Compounds were added to a 4 uL mixture of 50 nM DNA and 100 nM ThO via pintool transfer. The fluorescence signal (excitation 480 nm, emission 530 nm) was measured after 15 min incubation at room temperature using the ViewLux CCD imager.

Row | SMILES | activity change, negative = displacement | Potency
1 | O=C(Nc1ccc(-c2nc3ccccc3[nH]2)cc1)Nc1ccc2c(c1)CCCO2 | 91.4% (inactive) | 
2 | O=C(Nc1ccc2ccccc2c1)Nc1cccc(-c2ccncc2)n1 | 1.01% (inactive) | 
3 | O=C(Nc1ccc(Cl)c(Cl)c1)Nc1nnc(-c2ccc(F)cc2)s1 | -18.2% (inactive) | 
4 | O=C(Nc1nnc(-c2ccncc2)s1)Nc1ccc(Cl)cc1Cl | 10% (inactive) | 
5 | Cc1cc(NC(=O)Nc2nnc(-c3ccncc3)s2)ccc1C#N | 12.5% (inactive) | 
6 | O=C(Nc1ccccc1)Nc1nnc(-c2ccncc2)s1 | 4.99% (inactive) | 
7 | O=C(Nc1ccc2ccccc2c1)Nc1nnc(-c2ccc(Cl)cc2)s1 | -23.2% (inactive) | 
8 | COc1ccc(-c2nnc(NC(=O)Nc3ccc4ccccc4c3)s2)cc1OC | 141% (inactive) | 
9 | c1ccc2[nH]c(Nc3nnc(-c4ccncc4)s3)nc2c1 | -17.6% (inactive) | 
10 | O=C(Nc1ccc(Cl)c(Cl)c1)Nc1ccnc(-c2ccncc2)n1 | 558% (inactive) | 
11 | N#Cc1cc(NC(=O)Nc2nnc(-c3ccncc3)s2)ccc1Cl | -24% (inactive) | 
12 | O=C(Nc1ccc2ccccc2c1)Nc1nnc(-c2ccc(Cl)cc2Cl)s1 | 95.4% (inactive) | 
13 | O=C(Nc1ccc(Cl)cc1)Nc1nnc(-c2ccncc2)s1 | 34.7% (inactive) | 
14 | O=C(Nc1ccc(Cl)c(C(F)(F)F)c1)Nc1cccc(-c2ccncc2)n1 | 76.7% (inactive) | 
15 | O=C(Nc1ccc(-c2nc3ccccc3[nH]2)cc1)Nc1ccc2occc2c1 | 32.4% (inactive) | 
16 | Cc1cc(NC(=O)Nc2nnc(C3CCCCC3)s2)ccc1Cl | 100% (inactive) | 
17 | O=C(Nc1ccc(Cl)c(Cl)c1)Nc1nnc(N2CCNCC2)s1 | -21.8% (inactive) | 
18 | O=C(Nc1ccc(Cl)c(Cl)c1)Nc1ncc(-c2ccncc2)s1 | 126% (inactive) | 
19 | N#Cc1ccc(NC(=O)Nc2nnc(-c3ccncc3)s2)cc1 | 62.4% (inactive) | 
20 | O=C(Nc1ccc2ccccc2c1)Nc1nnc(-c2cccnc2)s1 | 7.64% (inactive) | 

Row | SMILES | activity change, negative = displacement | Potency
21 | O=C(Nc1ccc2sccc2c1)Nc1nnc(-c2ccncc2)s1 | 5.03% (inactive) | 
22 | COc1ccccc1CNC(=O)Nc1nnc(-c2ccncc2)s1 | 1.57% (inactive) | 
23 | O=C(Nc1ccc(Cl)c([N+](=O)[O-])c1)Nc1nnc(-c2ccncc2)s1 |  | 0.513 µM (active)
24 | O=C(Nc1ccc(Cl)c(Cl)c1)Nc1nnc(C2CCCCC2)s1 | 46.9% (inactive) | 
25 | Cc1cc(NC(=O)Nc2nnc(C3CCCCC3)s2)ccc1F | 4.58% (inactive) | 
26 | CCOC(=O)c1cccc(NC(=O)Nc2nnc(-c3ccncc3)s2)c1 | 91.3% (inactive) | 
27 | CN1CCN(c2nnc(NC(=O)Nc3ccc(Cl)c(Cl)c3)s2)CC1 | 24.5% (inactive) | 
28 | O=C(Nc1ccc(Cl)c(Cl)c1)Nc1ccc(-c2ccncc2)s1 | -4.46% (inactive) | 
29 | O=C(Nc1ccc(-n2cncn2)c(C(F)(F)F)c1)Nc1nnc(-c2ccncc2)s1 | 264% (inactive) | 
30 | O=C(Nc1ccc(F)c(C(F)(F)F)c1)Nc1nc(-c2ccncc2)cs1 | 96.9% (inactive) | 
31 | Cc1cc(NC(=O)Nc2nnc(-c3ccncc3)s2)ccc1F | -8.28% (inactive) | 
32 | CC(C)(C)NC(=O)Nc1nnc(-c2ccncc2)s1 | 7.57% (inactive) | 
33 | O=C(Nc1nnc(-c2ccncc2)s1)Nc1cc(C(F)(F)F)ccc1F | 20% (inactive) | 
34 | O=C(Nc1ccc(Cl)c(Cl)c1)N1CCN(c2ccncc2)CC1 | 4.41% (inactive) | 
35 | O=C(Nc1ccc(F)c(C(F)(F)F)c1)Nc1nnc(C2CCCCC2)s1 | 56.4% (inactive) | 
36 | O=C(Nc1ccc(F)c(C(F)(F)F)c1)Nc1nnc(-c2cccnc2)s1 | -2.96% (inactive) | 
37 | O=C(Nc1ccc2c(c1)OCCO2)Nc1nnc(-c2ccncc2)s1 | 88% (inactive) | 
38 | Cc1cc(NC(=O)Nc2cccc(-c3ccncc3)n2)ccc1Cl |  | inactive
39 | O=C(Nc1ccc(Cl)c(C(F)(F)F)c1)Nc1nnc(-c2ccncc2)s1 | 13.6% (inactive) | 
40 | N/C(=N\c1nnc(-c2ccncc2)s1)Nc1ccc(Cl)c(Cl)c1 | 20.4% (inactive) | 
